In the library only some 2.6% were active in any assay of this set; here they are far more common.
LMP1 NFkB inh: EBV LMP1-driven NF-kappaB luciferase reporter inhibitors, primary screen, cell-based, luminescence, single point. LMP1-induced NF-kappaB luciferase reporter cells. inhibition, % at 12.5 µM. 350,000 tested, 0.69% active; in the data active means inhibition above about 41%
HSP90 refold inh: HSP90 inhibitors, primary screen, cell lysate, luminescence; 290,000 tested, 0.91% active; Heat shock protein HSP 90 (rabbit reticulocyte lysate; luciferase refolding); Rabbit reticulocyte lysate, luciferase refolding luminescence, 3 h; inhibition, % at 5.6 µM;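 active means inhibition above the screen-wide mean plus 3 SD, computed separately per campaign, cut at about 16% in these data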;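 further: inhibitors lower the luminescence because luciferase stays unfolded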
LGR2 inh: inhibitors of bursicon-induced LGR2 CRE-luciferase signal, primary screen, cell-based, HEK293, CRE-luciferase reporter, bursicon stimulation | AID 720647, 2013 | Drosophila bursicon receptor LGR2 (rickets) | 380,000 tested, 0.35% active | inhibition, % at 9.99 µM | bursicon-stimulated, 4 h;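 active means drop in luminescence signal, shown as inhibition above about 50% in the replicate tests, limit read from the data, passing the limit was not always enough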;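 further: agonist challenge used bursicon conditioned medium at about half maximal strength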
TROY signal inh: inhibitors of TROY-driven NF-kB signaling, primary screen, Q293 LMP1-TROYcd cells, NF-kB luciferase, uHTS | AID 1347056, 2019 | 360,000 tested, 0.98% active | inhibition, % at 10 µM | Q293 LMP1-TROYcd NF-kB luciferase reporter, 4 h;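 active means compounds whose plate-normalised and pattern-corrected inhibition of the luciferase reporter signal at the single screening dose is 50% or more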
aDG glyco up: activators of alpha-DG glycosylation, primary screen, uHTS, Pro5-aDG cells, AlphaScreen | alpha-DG glycosylation AlphaScreen (IIH6); 0% Pro5, 100% B10-LARGE cell signal | activation, % at 10 µM | 360,000 tested, 0.22% active | AID 624168, 2012;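 active means activation of at least 8% versus controls, or a plate z-score of at least 8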;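 further: Pro5 are CHO cells carrying HIG-tagged alpha-DG that lacks glycosylation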
TWEAK-Fn14 inh: inhibitors of TWEAK-Fn14 signaling, primary screen, luciferase reporter cells, uHTS. TWEAK-stimulated Fn14 reporter cells, luciferase luminescence, 8 h. inhibition, % at 10 µM. 360,000 tested, 2% active. AID 1159606, 2016; in the data active means inhibition above about 50%
Hits are given with their value; i = inactive; ? = inconclusive; nt = no result shown.

SMILES	LMP1 NFkB inh	HSP90 refold inh	LGR2 inh	TROY signal inh	aDG glyco up	TWEAK-Fn14 inh
Cc1ccc(S(=O)(=O)NC(=O)c2cccc(Br)c2)cc1	i	i	i	i	i	84
C[C@H]1CN([C@@H](C)CO)C(=O)Cc2cc(NC(=O)Nc3ccccc3)ccc2O[C@H]1CN(C)Cc1ccc(C(F)(F)F)cc1	nt	nt	i	nt	nt	nt
O=C(O)C[C@@H]1C[C@H]2c3cc(NC(=O)Cc4ccncc4)ccc3O[C@H]2[C@H](CO)O1	nt	nt	i	nt	nt	nt
CC(=O)n1cc(N(C(=O)CCl)c2ccc(Cl)cc2)c2ccccc21	nt	i	nt	i	i	64
CCOc1cc(/C=N/N2CCN(Cc3ccccc3)CC2)ccc1O	45.0	i	i	i	i	i
CCC(=O)Nc1c(S(=O)(=O)c2ccc(C)cc2)c2nc3ccccc3nc2n1C(C)c1ccccc1 (stereo not drawn)	i	i	i	i	i	i
COc1ccc(NC(=O)N(C)C[C@H]2Oc3c(NS(=O)(=O)c4ccccc4)cccc3C(=O)N([C@@H](C)CO)C[C@H]2C)cc1	nt	nt	i	nt	nt	nt
Cc1cc(NC(=O)CSc2cn(CCNC(=O)c3ccc(Cl)cc3)c3ccccc23)no1	i	i	i	70.7	i	66.9
C=CCN1C(=O)N(c2ccc(Cl)cc2)C(=O)C1CC(=O)Nc1ccc(F)cc1 (stereo not drawn)	i	i	i	i	i	i
Cc1cc2nc(Sc3c([N+](=O)[O-])nc(C)n3Cc3ccccc3)[nH]c2cc1C	i	i	i	i	i	84
Cc1nc(C)c(C(=O)O)s1	i	i	i	i	i	95
COc1cccc(CNC(=O)[C@H]2[C@H](CO)[C@H]3Cn4c(cccc4=O)[C@@H]2N3C(=O)C2CCCC2)c1	nt	nt	i	nt	nt	nt
CCCCC(=O)/C=C/n1c(=S)oc2ccccc21	i	i	i	i	i	95.6
COc1ccc(-c2cn3nc4c(nc3n2)CCCC4)cc1	62	i	i	i	i	i
O=C(Nc1cc(Sc2nc3ccccc3s2)cc([N+](=O)[O-])c1)c1ccccc1	i	i	i	i	i	63
C[C@@H]1CN([C@H](C)CO)C(=O)c2cc(C#CC3CCCC3)cnc2O[C@H]1CN(C)S(=O)(=O)c1cccc(F)c1	nt	nt	i	nt	nt	nt
COc1c(Cl)cnn(-c2ccccc2)c1=O	i	i	i	i	i	i
Cc1cc(NC(=O)CSc2nc(-c3cccs3)cc(C(F)(F)F)n2)no1	i	i	i	i	i	i
O=C(C1CC1)N1CC2(C1)[C@H](c1ccccc1)[C@@H](CO)N2Cc1cncnc1	nt	nt	i	nt	nt	nt
c1ccc(-c2noc(-c3ccc4c(c3)OCO4)n2)nc1	78	41	nt	85	i	101
COc1ccc(S(=O)(=O)N(C)C[C@@H]2OCCCC[C@@H](C)Oc3ccc(NS(=O)(=O)c4cn(C)cn4)cc3C(=O)N([C@H](C)CO)C[C@H]2C)cc1	nt	nt	i	nt	nt	nt
CC(=O)N(C)C[C@H]1Oc2ncc(C#Cc3cccnc3)cc2C(=O)N([C@@H](C)CO)C[C@@H]1C	nt	nt	i	nt	nt	nt
CS(=O)(=O)N1CC(=O)N2[C@H](C1)[C@H](c1ccc(C#Cc3cccc(F)c3)cc1)[C@@H]2CO	nt	nt	i	nt	nt	nt
CC(=O)Oc1ccc(-c2nc3ccccc3c(=O)o2)cc1	i	i	i	i	i	i
Cc1ccc(NC(=S)Nc2cccc3ccccc23)cc1	i	i	i	66	i	i
SMILES	LMP1 NFkB inh	HSP90 refold inh	LGR2 inh	TROY signal inh	aDG glyco up	TWEAK-Fn14 inh
O=C(Nc1ccc([N+](=O)[O-])cc1)c1cncc(Br)c1	43	i	i	i	i	i
O=C(OCCN1C(=O)c2cccc3c(N4CCOCC4)ccc(c23)C1=O)c1ccc(Cl)cc1	i	i	i	i	i	66
Cc1cccc(NC(=O)Nc2c(C)n(C)n(-c3ccccc3)c2=O)c1C	48.5	i	i	i	i	i
O=c1cc(-c2ccc(Cl)cc2)oc(=O)[nH]1	i	i	nt	i	i	i
COCC(C)Nc1ncnc2c1cnn2-c1ccc(Cl)cc1 (stereo not drawn)	i	i	nt	i	i	57
COC(=O)c1ccc2nc(Nc3nc4c(F)cc(F)cc4s3)sc2c1	i	77	nt	92	i	105
O=C(NC12CC3CC(CC(C3)C1)C2)c1ccc(-c2ccc(Cl)cc2)o1	i	i	i	54	i	i
CCN(CC)S(=O)(=O)c1ccc2oc(C(=O)NCC3COc4ccccc4O3)c(C)c2c1 (stereo not drawn)	i	i	nt	i	i	56
O=c1[nH]c(-c2ccccc2F)nc2c1sc(=S)n2Cc1ccccc1	i	i	i	58	i	61
CN(C)/C=N/C1=C(C#N)C(c2ccc(Br)cc2)c2ccc3ccccc3c2O1 (stereo not drawn)	i	17	i	i	i	i
Cc1cc(O)c(-c2cc(C(=O)Nc3ccc(S(=O)(=O)N4CCOCC4)cc3)[nH]n2)cc1C	i	i	nt	i	i	i
Cc1ccc(C(=O)NCC(=O)Nc2ccc3c(c2)CCC3)cc1	i	nt	i	i	i	i
C[C@H](NC(=O)C[C@@H]1C[C@H]2c3cc(NS(=O)(=O)c4ccc(F)cc4)ccc3O[C@H]2[C@H](CO)O1)c1ccccc1	nt	nt	i	nt	nt	nt
CO[C@H]1CN(C)C(=O)c2cc(NC(=O)C3CCCC3)ccc2OC[C@@H](C)N(C)C[C@@H]1C	nt	nt	i	nt	nt	nt
CCOc1ccc(NS(=O)(=O)c2ccc(C(=O)N(CC)CC(=O)NCc3cccs3)cc2)cc1	i	i	i	i	i	i
c1cncc(-c2nc(N3CCCCCC3)c3ccccc3n2)c1	i	i	nt	i	i	i
COc1ccc(Oc2ccc(/C=C/C(=O)c3cccc(OC)c3)cc2[N+](=O)[O-])cc1	i	i	i	i	i	59.7
CCOc1cc(/C=N/Nc2nc3ccccc3[nH]2)cc(Br)c1OCC(=O)N(C)C	i	i	?	i	i	i
CCOc1ccc(NS(=O)(=O)c2cnc(Cl)c(Cl)c2)cc1	i	i	i	i	i	53
Cc1ccc2nc(-c3ccc(NC(=O)CSc4nc(N)cc(=O)[nH]4)cc3)sc2c1	i	i	i	i	i	i
C[C@H](CO)N1C[C@H](C)[C@@H](CN(C)Cc2ccccc2)Oc2ccc(NC(=O)C3CCCCC3)cc2CC1=O	nt	nt	i	nt	nt	nt
O=C(Oc1cccc(Nc2ncnc3ccccc23)c1)c1cccnc1	i	i	nt	i	i	i
